# Calls of active or inactive are those of the source. Calls follow the shape of the dose curve; as a rule, active = well fitted inhibition curve with a large enough effect in the repeat runs (not every such curve was filed as active); inconclusive = weak or mixed curves; inactive = flat fitted curve, though single readings scatter.
# Molecular target: Thyrotropin-releasing hormone receptor (Homo sapiens) (UniProt P34981)
# Assay: qHTS assay to identify small molecule antagonists of the thyrotropin-releasing hormone receptor (TRHR) signaling pathway (AID 1346877)
# Details: TRHR-HEK293, TRH-induced calcium fluorescence, antagonist mode; series mostly up to 51.3 µM
# Description: National Center for Advancing Translational Sciences [NCATS]
# NIH Chemical Genomics Center [NCGC]
# U.S. Environmental Protection Agency [EPA]
# National Institutes of Environmental Health Sciences [NIEHS]
# National Toxicology Program [NTP]
# U.S. Food and Drug Administration [FDA]
# Thyrotropin-releasing hormone (TRH) receptor (TRHR) is a G-protein-coupled receptor which binds the tripeptide thyrotropin releasing hormone. TRHR is found in the brain and, when bound by TRH, acts (through phospholipase C) to increase intracellular inositol trisphosphate. It plays a crucial role in the anterior pituitary where it controls the synthesis and secretion of thyroid stimulating hormone and prolactin. The TRHR-Hek293 assay is a cell-based assay, and it has the potential to screen G protein-coupled receptors. A compound/drug can either activate (agonist) or suppress (antagonist) GPCRs that can be monitored by levels of intracellular calcium. In this assay, the Tox21 10K compound library was screened to identify potential TRHR antagonists.
# Tox21 Assay Protocol Summary:
# The TRHR-Hek293 cells were dispensed at 1500cells/4uL/well in 1536-well black-clear bottom plates using a Multidrop dispenser. After the assay plates were incubated at a 37 C/5% CO2 incubator for 18 hours, 4 uL of Dye-Loading Solution was added to each well. The plates were incubated at 37 C for 2 hours. For agonist mode, 23 nL of compounds dissolved in DMSO, positive controls or DMSO only was transferred to the assay plate by a pin tool. The fluorescence intensity in the plates was measured using FDSS 7000EX kinetic plate reader for 3 min at 1 sec intervals. For antagonist mode, 23 nL of compounds dissolved in DMSO, positive controls or DMSO only was transferred to the assay plate by a pin tool. After 5 min incubation at room temperature, 1 uL of TRH was added on the top of the cell/compound mixtures to achieve a final agonist concentration of 1 nM. The fluorescence intensity in the plates was measured using FDSS 7000EX kinetic plate reader for 3 min at 1 sec intervals. Each test compound was measured at 15 concentrations and in triplicates.
# Chain of Thyrotropin-releasing hormone receptor (Homo sapiens) (P34981 whole entry, looked up): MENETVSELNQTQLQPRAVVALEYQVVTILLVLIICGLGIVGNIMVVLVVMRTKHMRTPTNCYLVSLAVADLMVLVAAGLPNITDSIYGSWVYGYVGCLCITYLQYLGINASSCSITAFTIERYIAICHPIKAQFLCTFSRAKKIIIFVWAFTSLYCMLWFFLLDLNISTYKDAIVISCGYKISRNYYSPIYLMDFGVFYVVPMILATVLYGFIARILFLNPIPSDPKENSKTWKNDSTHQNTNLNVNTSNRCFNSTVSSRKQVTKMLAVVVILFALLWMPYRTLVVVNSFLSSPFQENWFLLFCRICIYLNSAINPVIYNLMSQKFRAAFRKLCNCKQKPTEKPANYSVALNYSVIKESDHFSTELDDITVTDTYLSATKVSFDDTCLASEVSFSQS
row,SMILES,outcome
1,O=S1(=O)N=C(O)c2ccccc21,inactive
2,O=C1Nc2cc(Cl)ccc2Oc2ccccc21,inactive
3,O=C(NS(=O)(=O)/C=C/c1cccs1)c1ccc(F)cc1Br,inactive
4,CCCCOC(=O)/C=C\C(=O)OCCCC,inactive
5,COc1ccc(OC)c(OC)c1,inactive
6,O=S1(=O)c2cccc3cccc(c23)N1CCCN1CCN(c2ccc(F)cc2)CC1,inactive
7,O=C(O)Cc1sc(-c2ccccc2)nc1-c1ccc(Cl)cc1,inactive
8,CC(=O)NCCCS(=O)(=O)O,inactive
9,COc1cc(C(C)(C)C)c(O)c(C(C)(C)C)c1,inactive
10,CN1CCN(C2=Nc3cc(Cl)ccc3Nc3ccccc32)CC1,inactive
11,CCCCC(CC)COCCCN (stereo not given),inactive
12,CN(c1nccc(=O)[nH]1)C1CCN(c2nc3ccccc3n2Cc2ccc(F)cc2)CC1,inactive
13,O=C=NC1CCC(CC2CCC(N=C=O)CC2)CC1 (stereo not given),inactive
14,CC(=O)OCCc1ccccc1,inactive
15,Oc1ccc(O)c2c(O)cccc12,inactive
16,NC(N)=NN=C(/C=C/c1ccc([N+](=O)[O-])o1)/C=C/c1ccc([N+](=O)[O-])o1,inactive
17,CCOC(=O)C1=NN(c2ccccc2)C(=O)C1,inactive
18,CCCCC(CC)(CO)CO,inactive
19,CC(CN)CCCN (stereo not given),inactive
20,Cc1cc(C)c(S(=O)(=O)O)cc1N=Nc1cc(S(=O)(=O)O)c2ccccc2c1O,inactive

row,SMILES,outcome
1,O=C(O)Cn1c(C(=O)Nc2nc(-c3ccccc3Cl)cs2)cc2ccccc21,inactive
2,Cn1c(NCCN(CCO)CCCc2ccc([N+](=O)[O-])cc2)cc(=O)n(C)c1=O,inactive
3,Cc1ccc(C(C)c2ccc(C)c(C)c2)cc1C,inactive
4,c1ccc(-c2nc[nH]c2-c2ccccc2)cc1,inactive
5,CC(=O)/C=C/C1C(C)=CCCC1(C)C (stereo not given),inactive
6,CCN(CC)CCOc1ccc2c(c1)C(=O)c1cc(OCCN(CC)CC)ccc1-2,inactive
7,NCc1ccccc1,inactive
8,NC(N)=N/N=C/c1c(Cl)cccc1Cl,inactive
9,Cc1cc(CC(=O)O)c(C)n1-c1ccc(Cl)cc1,inactive
10,CCN(CC)C(C)=O,inactive
11,CCOc1ccc(NC(=O)CC(C)=O)cc1,inactive
12,O=c1c2ccccc2nnn1CCl,inactive
13,CN(C)C/C=C(/c1ccc(Br)cc1)c1cccnc1,inactive
14,CC(C)c1ccc2c(C(C)C)cc(C(C)C)c(S(=O)(=O)O)c2c1,inactive
15,CCCCCCCCCCCCC(=O)O,inactive
16,CC(=O)OC/C=C/c1ccccc1,inactive
17,O=C(O)c1cn(C2CC2)c2cc(Cl)c(F)cc2c1=O,inactive
18,CCCCCc1ccc(N)cc1,inactive
19,CCCCOC(=O)c1ccccc1C(=O)OCC(CC)CCCC (stereo not given),inactive
20,Cn1sccc1=O,inactive

# — PubChem BioAssay (Tox21)
